# From the supplement of paper PMC10981050
# Values joined by “and” are separate entries in the source; they are usually repeats but may differ in a detail not shown here. Identical values can stand only once. Counter-ions that a name gives are not always drawn.
# What was measured:
# Assay in all cases: cell viability relative to vehicle control; higher = less cytotoxic
# Conditions in all cases: 10 µM
# K562 = test system: K562
# In short: (§1)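 Mutant clones made by CRISPR editing and their isogenic wild-type counterparts, from four leukaemia lines, were exposed to a single 10 µM dose of each library compound for 48 h. The supernatant was then removed and CellTiter-Glo luminescence was read. Viability was reported as percent of the on-plate vehicle control.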
# MARIMO = test system: MARIMO
# In short: as §1
# MOLM14 = test system: MOLM14
# In short: as §1
# OCI-AML2 = test system: OCI-AML2
# In short: as §1
Compound,cell viability (K562; SRSF2 genotype: SRSF2 P95H/wt),cell viability (K562; SRSF2 genotype: SRSF2 wt/wt),cell viability (MARIMO; SRSF2 genotype: SRSF2 P95H/wt),cell viability (MARIMO; SRSF2 genotype: SRSF2 wt/wt),cell viability (MOLM14; SRSF2 genotype: SRSF2 P95H/wt),cell viability (MOLM14; SRSF2 genotype: SRSF2 wt/wt),cell viability (OCI-AML2; SRSF2 genotype: P95H/wt),cell viability (OCI-AML2; SRSF2 genotype: wt/wt)
COc1ccc(/C=C/c2cc(O)cc(O[C@@H]3O[C@H](CO)[C@@H](O)[C@H](O)[C@H]3O)c2)cc1O [Rhapontin],86.2% and 86.1%,92.3%,85.4%,99.8%,90.7%,99.3%,89.1%,95.5%
COc1cc2ncnc(Nc3ccc(Oc4ccccc4)cc3C)c2cc1OC,68% and 80.2%,79.3%,81.1%,66%,37.5%,29.9%,45.6%,43%
CO[C@@]1(NC(=O)CSC[C@@H](N)C(=O)O)C(=O)N2C(C(=O)O)=C(CSc3nnnn3C)CS[C@@H]21 [Cefminox Sodium],103%,99%,105%,109%,96%,106%,99.4%,98%
CC1(C)O[C@H]1COc1c2ccoc2cc2oc(=O)ccc12 [Oxypeucedanin],93.6% and 100%,97.6%,92.1%,93.2%,93.6%,101%,81.9%,93.4%
CCOC(=O)N1CCC(CN(Cc2ccc(Cl)cc2)Cc2ccc([N+](=O)[O-])s2)C1 (stereo not given) [Stenabolic (SR9009)],56% and 70.8%,63.4%,33.5%,25.5%,45.6%,41.9%,39.1%,41.4%
Cc1cccc(-c2nn3c(c2-c2ccnc4ccc(C(N)=O)cc24)CCC3)n1,102% and 98%,99.2%,104%,103%,99.7%,96.1%,108%,108%
CCOc1ccccc1OCCN[C@H](C)Cc1ccc(OC)c(S(N)(=O)=O)c1 [Tamsulosin hydrochloride],102% and 97.9%,98.3%,96.9%,107%,98.5%,103%,92.7%,104%
O=C(NOCC1CC1)c1ccc(F)c(F)c1Nc1ccc(I)cc1Cl,74.9% and 78.8%,69.2%,37.4%,35.4%,39.2%,30.4%,39.5%,46.5%
COc1c(N2CCNC(C)C2)c(F)cc2c(=O)c(C(=O)O)cn(C3CC3)c12 (stereo not given) [Gatifloxacin],97.2% and 103%,108%,112%,108%,102%,101%,104%,100%
C[C@H](CCC(=O)NCC(=O)O)[C@H]1CC[C@H]2[C@@H]3[C@H](O)C[C@@H]4C[C@H](O)CC[C@]4(C)[C@H]3C[C@H](O)[C@]12C [Glycocholic acid],107% and 108%,109%,106%,102%,100%,109%,117%,98%
CCNC(=O)Nc1ccc(-c2nc3c(c(N4CCOC[C@@H]4C)n2)CCN(C2COC2)C3)cc1,40.5% and 42.9%,39.5%,61.5%,53.6%,37.4%,28.8%,36.3%,33.7%
O=S(=O)(O)NC1CCCCC1 [Cyclamic acid],102% and 96.3%,97.2%,100%,111%,104%,104%,94.5%,110%
CC(C)(C)c1cc(O)c(C(C)(C)C)cc1O,97% and 97.5%,95.7%,73.4%,92.5%,88.8%,93.5%,86.2%,93.3%
CN1CCN(c2ccc(-c3ccncc3-c3cc(F)c(O)c(F)c3)cc2)CC1,94.2% and 97.1%,95.9%,80.1%,85.4%,66.4%,88.8%,99.5%,91.1%
CN1CCC[C@H]1c1cccnc1 [nicotine ditartrate],101% and 97.3%,97.6%,105%,117%,99.1%,101%,95.6%,106%
CC(C)=CCC[C@](C)(O[C@@H]1O[C@H](CO)[C@@H](O)[C@H](O)[C@H]1O)[C@H]1CC[C@]2(C)[C@@H]1[C@H](O)C[C@@H]1[C@@]3(C)CC[C@H](O)C(C)(C)[C@@H]3CC[C@]12C [Ginsenoside CK],82.7% and 78.2%,77%,92.6%,104%,77.2%,95%,65.3%,76.4%
O=NO [Sodium Nitrite],107% and 104%,95.9%,99.9%,99.4%,96.4%,101%,97.8%,99.5%
C=CC(=O)Nc1cccc(Nc2nc(Nc3ccc(OCCOC)cc3)ncc2F)c1,66.8% and 79.5%,73.4%,62.1%,60.4%,9.43%,6.93%,28.2%,31.8%
CN(C)C(=S)NN=C(c1ccccn1)c1ccccn1,30% and 40.3%,30.9%,11.5%,20.1%,1.77%,0.87%,10.9%,10.6%
COc1ccc(-c2coc3cc(O[C@@H]4O[C@H](CO)[C@@H](O)[C@H](O)[C@H]4O)ccc3c2=O)cc1O [Calycosin-7-O-beta-D-glucoside],95% and 99%,98.5%,93%,105%,112%,110%,97.1%,106%

Compound,cell viability (K562; SRSF2 genotype: SRSF2 P95H/wt),cell viability (K562; SRSF2 genotype: SRSF2 wt/wt),cell viability (MARIMO; SRSF2 genotype: SRSF2 P95H/wt),cell viability (MARIMO; SRSF2 genotype: SRSF2 wt/wt),cell viability (MOLM14; SRSF2 genotype: SRSF2 P95H/wt),cell viability (MOLM14; SRSF2 genotype: SRSF2 wt/wt),cell viability (OCI-AML2; SRSF2 genotype: P95H/wt),cell viability (OCI-AML2; SRSF2 genotype: wt/wt)
O=C1NC(=O)C(c2ccccc2)(c2ccccc2)N1 [Phenytoin (Lepitoin)],98.1% and 111%,99.6%,107%,103%,100%,103%,105%,91.6%
CN1c2cc(O)c(N=NC(N)=O)cc2CC1S(=O)(=O)O (stereo not given) [Carbazochrome sodium sulfonate],99.4% and 97%,95.2%,92.7%,98.7%,97%,99.3%,99.1%,106%
CC(C)c1c(-c2ccccc2)nc2c(C#N)c[nH]n2c1=O,105% and 99.3%,108%,103%,93.5%,97.8%,98.8%,103%,101%
Cc1cccc(-c2[nH]c(CNc3ccccc3F)nc2-c2ccc3ncnn3c2)n1,94.6% and 103%,99.9%,102%,109%,95.2%,98%,111%,114%
CC1(C)C=Cc2cc(-c3coc4cc(O)ccc4c3=O)ccc2O1 [Corylin],78.5% and 85.9%,85.4%,70.9%,69.7%,97%,97.4%,56.4%,60.8%
CCN(CC)CCNC(=O)c1c(C)[nH]c(/C=C2\C(=O)Nc3ccc(F)cc32)c1C [Sunitinib Malate],17.8% and 22.7%,12.7%,18.5%,19.4%,0.31%,0.38%,0.42%,1.47%
O=c1ncccn1[C@@H]1O[C@H](CO)[C@@H](O)[C@H]1O [Zebularine],90.9% and 85.1%,82.2%,87.7%,91.4%,89.7%,89.7%,96.6%,86.6%
COc1ccccc1OCC(O)CO (stereo not given) [Guaifenesin (Guaiphenesin)],106% and 104%,107%,103%,108%,107%,109%,105%,118%
O=C(/C=C/c1ccc(O[C@@H]2O[C@H](CO)[C@@H](O)[C@H](O)[C@H]2O)cc1)c1ccc(O)cc1O [Isoliquiritin],96.8% and 98%,105%,103%,97.6%,69.7%,87.6%,111%,107%
Cc1c(Cc2ccc3ccccc3n2)c2cc(F)ccc2n1CC(=O)O,102% and 99.7%,98.8%,97.5%,108%,98.5%,103%,90.4%,107%
O=C(O)Cc1cccc(OCCCN(Cc2cccc(C(F)(F)F)c2Cl)CC(c2ccccc2)c2ccccc2)c1,98.2% and 93.9%,92.9%,97.9%,113%,88.6%,96.7%,90.9%,98.5%
CC/C(=C(/CC)c1ccc(O)cc1)c1ccc(O)cc1 [Diethylstilbestrol],80.1% and 78.1%,78.8%,84.5%,87.1%,75.1%,87.8%,74.8%,81.4%
COc1cc2oc(=O)ccc2c(OC)c1C[C@@H](O)C(C)(C)O [Toddalolactone],106% and 101%,104%,102%,105%,112%,106%,102%,104%
Cc1ccc(N(CC2=NCCN2)c2cccc(O)c2)cc1 [Phentolamine Mesylate],93% and 101%,92.5%,90.3%,95.2%,102%,103%,102%,86.7%
CCC(=O)O[C@H]1[C@H](O[C@@H]2[C@@H](C)[C@H](O[C@H]3C[C@@](C)(OC)[C@@H](O)[C@H](C)O3)[C@@H](C)C(=O)O[C@H](CC)[C@@](C)(O)[C@H](O)[C@@H](C)C(=O)[C@H](C)C[C@@]2(C)O)O[C@H](C)C[C@@H]1N(C)C [Erythromycin estolate],92.3% and 89.5%,90.4%,92.3%,105%,96.4%,95.8%,77.5%,76.8%
N#CSc1cc(SC#N)c(N)nc1N,8.53% and 15.5%,33.9%,4.65%,1.5%,3.35%,0.44%,0.31%,0.95%
N#CC(=C(/N)Sc1ccccc1N)/C(C#N)=C(\N)Sc1ccccc1N,70.5% and 77.5%,72.7%,38.2%,37.1%,54.9%,57.2%,48.9%,48.1%
CC(C)(O)CC[C@@H](O)[C@](C)(O)[C@H]1CC[C@@]2(O)C3=CC(=O)[C@@H]4C[C@@H](O)[C@@H](O)C[C@]4(C)[C@H]3CC[C@]12C [20-Hydroxyecdysone],104% and 98.5%,102%,109%,107%,106%,106%,101%,111%
CCCCCCCCCC(=O)OCC(COC(=O)CCCCCCCCC)OC(=O)CCCCCCCCC [Glyceryl tridecanoate],105% and 101%,100%,106%,114%,100%,104%,97.2%,98.6%
O=C1CCCC(=O)C1C(=O)c1ccc(C(F)(F)F)cc1[N+](=O)[O-] [Nitisinone],105%,108%,103%,109%,104%,108%,110%,111%
